This note sets out measurements from the supplement of paper PMC3414501.

Test [1] deals with S. cerevisiae SK1 pCDA2-eGFP (USY613), sporulating. Description: CDA2-GFP sporulation assay sensitivity score (z-score vs DMSO controls); higher = stronger inhibition of sporulation, active = hit call of the paper.
Test [2] concerns S. cerevisiae NKY1551 his4x/his4B, sporulating. Description: HIS4 meiotic recombination assay sensitivity score (z-score vs DMSO controls); higher = stronger inhibition of sporulation/recombination, active = hit call of the paper.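 Note: active if sensitivity score above 5.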
For test [3], the system named is S. cerevisiae AD1-9 (efflux-pump deficient), vegetative growth in YPD. Description: growth sensitivity score (doubling time z-score vs DMSO controls); higher = slower growth, strongly negative scores also mark growth inhibition (complete suppression), active = hit call of the paper. The method, boiled down: (§1)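 Saccharomyces cerevisiae strains BY4741 and AD1-9 were seeded in rich medium in microtiter plates at an OD600 of 0.065. Compounds were added at a 1:100 dilution of DMSO stock. Optical density was read every 15 min for 24 hours on a Tecan GENios reader. Average doubling time was the time taken to reach a set generation point divided by generation number, and the growth sensitivity score was (compound mean − DMSO-control mean)/DMSO-control SD, using eight DMSO controls per experiment.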

For test [4], the system named is S. cerevisiae BY4741 (wild-type), vegetative growth in YPD. Described as above. An outline of the steps:
as §1

Counter-ions that a name gives are not always drawn. Unmarked numbers belong to inactive results.
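Throughout, for CDA2-GFP sporulation assay sensitivity score (z-score vs DMSO controls): active if sensitivity score above 5.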

Regarding `CN[C@H]1CC[C@@H](c2ccc(Cl)c(Cl)c2)c2ccccc21` [Sertraline] (stock concentration (mM, diluted 1:100): 9), the “CDA2-GFP sporulation assay sensitivity score” value in test [1] is -0.26. For the same compound, the “HIS4 meiotic recombination assay sensitivity score” value in test [2] was -0.61.

For `C=CCc1ccc(O)c(-c2ccc(O)c(CC=C)c2)c1` [Honokiol] (stock concentration (mM, diluted 1:100): 10.1), in test [1], the “CDA2-GFP sporulation assay sensitivity score” value was 0.56. The “HIS4 meiotic recombination assay sensitivity score” value in test [2] is -1.68.

Regarding `CC12CC3CC(C)(C1)CC(N)(C3)C2` [Memantine hydrochloride] (stock concentration (mM, diluted 1:100): 8.3), the “CDA2-GFP sporulation assay sensitivity score” value in test [1] was 2.32. In test [2], the “HIS4 meiotic recombination assay sensitivity score” value was 1.61. The growth sensitivity score in test [3] is -0.36; in test [4], -0.66.

In the case of `OCc1cc(C(O)CNCCCCCCOCCCCc2ccccc2)ccc1O` (stereo not given) [Salmeterol] (stock concentration (mM, diluted 1:100): 10), the “CDA2-GFP sporulation assay sensitivity score” value in test [1] was 10.5. In addition, the “HIS4 meiotic recombination assay sensitivity score” value in test [2] was 0.79. The growth sensitivity score in test [3] is 41.2 (active); in test [4], 3.81 (active).

Consider `CCCCc1nc(Cl)c(CO)n1Cc1ccc(-c2ccccc2-c2nnn[nH]2)cc1` [Losartan potassium] (stock concentration (mM, diluted 1:100): 9.2), for which the “CDA2-GFP sporulation assay sensitivity score” value in test [1] is -0.41. Moreover, in test [2], the “HIS4 meiotic recombination assay sensitivity score” value was -1.2. The growth sensitivity score in test [3] is -1.21; in test [4], -0.26.

As for `CN1CCC(=C2c3ccccc3CCc3sccc32)CC1` [Pizotyline] (stock concentration (mM, diluted 1:100): 10), the “CDA2-GFP sporulation assay sensitivity score” value in test [1] was -0.44. Besides, the “HIS4 meiotic recombination assay sensitivity score” value in test [2] is 9.23 (active). The growth sensitivity score in test [3] was 161 (active); in test [4] it was 5.7 (active).

Regarding `C[C@H]1COc2c(C3(N)CC3)c(F)cc3c(=O)c(C(=O)O)cn1c23` [Pazufloxacin] (stock concentration (mM, diluted 1:100): 10), the “CDA2-GFP sporulation assay sensitivity score” value in test [1] was 0.17. Moreover, the “HIS4 meiotic recombination assay sensitivity score” value in test [2] is -0.93. For the same compound, the values for the growth sensitivity score in test [3] and in test [4] were 0.07 and -1.05, respectively.

With `CCOC(=O)c1ccc(OC(=O)CCCCCNC(=N)N)cc1` [Gabexate mesylate] (stock concentration (mM, diluted 1:100): 7.7), the “CDA2-GFP sporulation assay sensitivity score” value in test [1] was 2.43. Moreover, the “HIS4 meiotic recombination assay sensitivity score” value in test [2] is 2.41. Also, the growth sensitivity score in test [3] is 10.8 (active); in test [4], 1.03.

Consider `O=C(O[C@H]1[C@H](Oc2ccccc2COC(=O)C2(O)C=CCCC2=O)O[C@H](CO)[C@@H](O)[C@@H]1O)c1ccccc1` (stereo not given in full) [Tremulacin] (stock concentration (mM, diluted 1:100): 10), for which the “CDA2-GFP sporulation assay sensitivity score” value in test [1] is 3.04. The “HIS4 meiotic recombination assay sensitivity score” value in test [2] is -1.23. The growth sensitivity score in test [3] is -1.16; in test [4] it was -0.72.

For the compound `CC[N+](C)(CC)CCOC(=O)C(O)(c1ccccc1)C1CCCCC1` (stereo not given) [Oxyphenonium bromide] (stock concentration (mM, diluted 1:100): 10), in test [1], the “CDA2-GFP sporulation assay sensitivity score” value was 0.76. Besides, the “HIS4 meiotic recombination assay sensitivity score” value in test [2] was 1.35. Besides, the growth sensitivity score is -1.02 in test [3] and 0.39 in test [4].

As to `CNCC[C@H](Oc1cccc2ccccc12)c1cccs1` [Duloxetine hydrochloride] (stock concentration (mM, diluted 1:100): 8.9), the “CDA2-GFP sporulation assay sensitivity score” value in test [1] is 16.3 (active). For the same compound, the “HIS4 meiotic recombination assay sensitivity score” value in test [2] was 7.17 (active). The growth sensitivity score in test [3] was 33.3 (active); in test [4] it was 21.8 (active).

Regarding `O=C(c1ccc(F)cc1)C1CCN(CCn2c(=S)[nH]c3ccccc3c2=O)CC1` [Altanserin] (stock concentration (mM, diluted 1:100): 10), in test [1], the “CDA2-GFP sporulation assay sensitivity score” value was 2.43. For the same compound, the “HIS4 meiotic recombination assay sensitivity score” value in test [2] was -0.6. The growth sensitivity score in test [3] is -0.28; in test [4] it was -0.21.

Consider `CC(C(O)c1ccc(O)cc1)N1CCC(Cc2ccccc2)CC1` (stereo not given) [Ifenprodil] (stock concentration (mM, diluted 1:100): 9.2), for which the “CDA2-GFP sporulation assay sensitivity score” value in test [1] is 16.1 (active). In addition, the “HIS4 meiotic recombination assay sensitivity score” value in test [2] was 4.63. Besides, the figures for the growth sensitivity score in test [3] and in test [4] were 44.9 (active) and 3.06 (active), respectively.

`CN(C)CCOC(c1ccccc1)c1ccccc1` [Diphenhydramine hydrochloride] (stock concentration (mM, diluted 1:100): 10): in test [1], the “CDA2-GFP sporulation assay sensitivity score” value is 2.11. For the same compound, the “HIS4 meiotic recombination assay sensitivity score” value in test [2] was 8.82 (active). The growth sensitivity score in test [3] is 3.46 (active); in test [4], 0.81.

Regarding `NNCCc1ccccc1` [Phenelzine sulfate salt] (stock concentration (mM, diluted 1:100): 10), the “CDA2-GFP sporulation assay sensitivity score” value in test [1] is 1.83. The “HIS4 meiotic recombination assay sensitivity score” value in test [2] was -3.78. Also, the figures for the growth sensitivity score in test [3] and in test [4] were -0.66 and 0.3, respectively.

Regarding `OCCOCCN1CCN(C2=Nc3ccccc3Sc3ccccc32)CC1` [Quetiapine hemifumarate] (stock concentration (mM, diluted 1:100): 7.7), the “CDA2-GFP sporulation assay sensitivity score” value in test [1] was 9.6 (active). Besides, in test [2], the “HIS4 meiotic recombination assay sensitivity score” value was 5.3 (active). In addition, the growth sensitivity score in test [3] is 0.31; in test [4] it was 1.12.
